Our source for the growth values is PubChem BioAssay (NCI).

“And” between values parts separate entries of the source, which are not always exact repeats. Equal values may be shown once. This is part of a sample that, as a whole, favours compounds with a hit. Of some 83,000 tested, about 20% had one in any assay.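 In brief: 96-well plates, 48 h treatment, single concentration, percent growth endpoint.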 Values without a mark were called inactive. The source made the active and inactive calls. Rule for the calls: active = growth percent below 10; inactive = the rest.

This experiment deals with MDA-MB-468 breast. Briefly: NCI-60 one-dose screen, 48 h (100 = growth as untreated, 0 = no growth, -100 = all killed). The note with it: 10 µM unless noted.
Regarding `Cc1cc(C)c(C[N+](C)(C)C)c(C)c1C`, the growth was 16.1%. For the compound `NC(CCl)CCl`, the growth is 96.8%. Regarding `CN(C)CC(C(=O)Cc1ccccc1)c1ccccc1` (stereo not given), the growth is -29.8% (active). For `COc1cc(NC(C)CCCNC2CN3CCC2CC3)c2ncccc2c1` (stereo not given) the value was -1.39% (active); for `CC(=O)O[C@H](C[C@H](C(C)C)N(C)C(=O)[C@@H](NC(=O)[C@H]1CCCCN1C)C(C)C)c1nc(C(=O)N[C@@H](Cc2ccccc2)C[C@H](C)C(=O)O)c(C)s1`, 11.4%; for `ClCCN(CCCl)c1ccc(OCc2ccccc2)cc1`, 58.3%. For `O=C1c2ccccc2C(=O)N1[N+](=O)[O-]` the value was 89.2%; for `COc1ccc2c(c1)c(-c1nc(-c3c[nH]c4ncccc34)cs1)cn2CCCCN1CCCCC1`, -75.6% (active).

Consider `O=C(NCCCN1CC1)Nc1cccc2ccccc12`, for which the growth is 103% and 90.7%. As for `C/C(=N/OC(=O)N(C)C)c1ccc(Cl)cc1Cl`, the growth was 114%. Regarding `c1ccc([As]=[As]c2ccccc2)cc1` (stereo not given), the growth was -55.7% (active). For `[Br][Pb]([c]1ccccc1)([c]1ccccc1)[c]1ccccc1` the value was -88.2% (active); for `O=C1NC(=O)C(O)(C2(O)C(=O)NC(=O)NC2=O)C(=O)N1`, 99.8%. As for `O=P(O)(Nc1ccccc1)Nc1ccccc1`, the growth was 90.2%. As for `CCOC(=O)[C@@H](C)C[C@H](Cc1ccccc1)NC(=O)c1csc([C@@H](C[C@H](C(C)C)N(C)C(=O)[C@@H](NC(=O)[C@H]2CCCCN2C)C(C)(C)C)OC(C)=O)n1`, the growth was 10.7%. Turning to `CC[C@H](C)[C@H](NC(=O)[C@H]1CCCCN1C)C(=O)N(C)[C@H](C[C@@H](O)c1nc(C(=O)N[C@@H](Cc2ccccc2)C[C@H](C)C(=O)O)cs1)C(C)C`, the growth is 70.1%. Regarding `CC[C@H](C)[C@H](NC(=O)c1cccn1C)C(=O)N(C)[C@H](C[C@@H](OC(C)=O)c1nc(C(=O)N[C@@H](Cc2ccccc2)C[C@H](C)C(=O)OC)cs1)C(C)C`, the growth was 25.9%. The result for `CC(C)=CCc1c2c(c(O)c3c1O[C@]14C(=C[C@@H]5C[C@H]1C(C)(C)O[C@@]4(C/C=C(/C)C(=O)O)C5=O)C3=O)C=CC(C)(C)O2` reads -80.8% (active); that for `N#CC(NC(=O)CCl)=C(Cl)Cl`, -48.2% (active).

On to `O=[P+](O)c1cccnc1`, for which the growth was 99.1%. Take `CCOc1ccc(C(O)CN(C)Cc2ccccc2)cc1Cl` (stereo not given): the growth was 100%. The result for `[N-]=[N+]=NC(C(=O)O)c1ccccc1` (stereo not given) reads 126%. The result for `C[C@]12CCc3sc(-c4ccc(Cl)cc4)nc3C1=CC[C@@H]1[C@@H]2CC[C@]2(C)C(=O)CC[C@@H]12` reads 55.5%. The result for `O=C(O)c1nn(Cc2ccc(Cl)cc2)c2ccccc12` reads 105%; that for `CNC(=O)O/N=C(/C)c1ccc(Cl)cc1`, 105%. For `COc1cc(C2(C#N)CCN(C)CC2)cc(OC)c1OC`, the growth was 108%. Turning to `CC/C(Cc1ccccc1)=C(\c1ccc(OCCN2CCCC2)cc1)c1ccc(OC(=O)NCc2ccccc2)cc1`, the growth was 14.8%.

For `COc1cc(NCCCN=C(N)N)c2ncccc2c1`, the growth is -37.1% (active). Regarding `C=CC[PH+](c1ccccc1)c1ccccc1.C=CC[PH+](c1ccccc1)c1ccccc1.[Pt+2].[S-]c1nc2ccccc2[nH]1.[S-]c1nc2ccccc2[nH]1`, the growth was -14% (active).

For `CC(C)CCC(=O)O[C@H]1CC[C@H]2[C@@H]3CCC4=CC(=O)CC[C@]4(C)[C@H]3CC[C@]12C`, the growth is 102%.

For the compound `CCCn1cc2c3c(cccc31)[C@H]1C[C@@H](C)CN(C)[C@@H]1C2`, the growth is 95.5%. Take `Cc1cccc(N2CCN(C(C)C#N)CC2)c1` (stereo not given): the growth is 100%. For `CCC(=O)OC1CCn2c1nc1c2C(=O)C(C)=C(N2CC2)C1=O` (stereo not given) the value was 44.3%; for `Cc1ccccc1-n1c(/C=C\c2ccccn2)nc2ccccc2c1=O`, 3.39% (active); for `NC(=O)C(Br)c1ccccc1` (stereo not given), 57.5%. As for `NC(=O)c1cc([N+](=O)[O-])c(Cl)c([N+](=O)[O-])c1Cl`, the growth is -84.9% (active).

On to `NC1CN2CCC1CC2` (stereo not given), for which the growth is 108%. For `COc1ccc(N(CC(=O)NCCC[Te]c2ccccc2)C(=O)c2ccccc2)cc1` the value was 97.2%; for `Cn1cc(-c2csc(-c3cn(CCN4CCOCC4)c4ccc(F)cc34)n2)c2cccnc21`, 13.9%. Regarding `S=P(Nc1ccccc1)(Nc1ccccc1)c1ccccc1`, the growth is 127%.
